Measurements taken from PubChem BioAssay AID1159580 (chemical genetic matrix, 2015).
“And” between values parts separate entries of the source, which are not always exact repeats. Equal values may be shown once. The whole screen tested about 5,500 compounds, of which about 2,000 (36%) were called active. Not shown: some 18% with an inconclusive outcome. Cut-off read from the data, not from the text of the source: active = normalized growth mostly below about 0.91 (no sharp cut-off); inconclusive = no clear call, values can overlap the other calls; inactive = mostly above about 0.92. The list shows a part of the results.

Test: chemical genetic growth profiling, strain panel (AID 1159580);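 note: tested at 20 µM; growth read once vehicle control cultures reached saturation at 30 °C; 1 = growth at the plate median or of vehicle wells; lower values mean less growth of the strain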
Conditions: S. cerevisiae deletion strains, growth OD

Measured: normalized growth

CC1=C2C(O)C(=O)OC3CC4C(C)(C)C(=O)C=C[C@]4(C)C(CC1)[C@]23C (stereo partly specified)
inactive: locus YAL021C, strain ccr4, hits give low values 1.01 | locus YAL026C, strain drs2, hits give low values 1.02 | locus YAL030W, strain snc1, hits give low values 1.01 | locus YBL061C, strain skt5, hits give low values 1.01 | locus YBR009C, strain hhf1, hits give low values 1 | locus YBR021W, strain FUR4, hits give low values 0.994 | locus YBR023C, strain chs3, hits give low values 1.02 | locus YBR171W, strain sec66, hits give low values 1.01 | locus YBR229C, strain ROT2, hits give low values 1.02 | locus YBR231C, strain swc5, hits give low values 1 | locus YBR279W, strain paf1, hits give low values 1 | locus YCL011C, strain gbp2, hits give low values 1.01 | locus YCL016C, strain dcc1, hits give low values 1.01 | locus YCL029C, strain bik1, hits give low values 1 | locus YCL061C, strain MRC1, hits give low values 1 | locus YCL069W, strain vba3, hits give low values 1 | locus YCR088W, strain abp1, hits give low values 1.01 | locus YDL005C, strain med2, hits give low values 1.02 | locus YDL035C, strain GPR1, hits give low values 1.03 | locus YDL040C, strain nat1, hits give low values 1.01 | locus YDL074C, strain BRE1, hits give low values 1.07 | locus YDL101C, strain DUN1, hits give low values 1.04 | locus YDL134C, strain PPH21, hits give low values 1.04 | locus YDL185W, strain tfp1, hits give low values 1.02 | locus YDL192W, strain arf1, hits give low values 1.02 | locus YDR001C, strain nth1, hits give low values 1 | locus YDR069C, strain doa4, hits give low values 1.02 | locus YDR101C, strain arx1, hits give low values 0.99 | locus YDR137W, strain rgp1, hits give low values 1.12 | locus YDR159W, strain sac3, hits give low values 1.03 | locus YDR162C, strain NBP2, hits give low values 1.04 | locus YDR195W, strain ref2 0.986 | locus YDR297W, strain sur2, hits give low values 1.02 | locus YDR318W, strain mcm21, hits give low values 1.02 | locus YDR334W, strain swr1, hits give low values 1 | locus YDR335W, strain msn5, hits give low values 1 | locus YDR388W, hits give low values 1.02 | locus YDR392W, strain spt3, hits give low values 1.03 | locus YDR502C, strain sam2, hits give low values 1.04 | locus YEL003W, strain gim4, hits give low values 1 | locus YEL037C, strain rad23, hits give low values 1 | locus YEL061C, strain CIN8 (second series), hits give low values 1.01 | locus YER015W, strain faa2, hits give low values 1.01 | locus YER016W, strain bim1, hits give low values 1.02 | locus YER110C, hits give low values 1.02 | locus YER111C, strain swi4, hits give low values 1.02 | locus YER155C, strain BEM2 (second series), hits give low values 1.01 | locus YER155C, strain BEM2, hits give low values 1 | locus YER167W, strain BCK2, hits give low values 1 | locus YFR010W, strain ubp6, hits give low values 1.01 | locus YGL078C, strain dbp3, hits give low values 1.05 | locus YGL086W, strain mad1, hits give low values 1.01 | locus YGL167C, strain pmr1, hits give low values 1.02 | locus YGL173C, strain kem1, hits give low values 1.03 | locus YGL227W, strain vid30, hits give low values 1.01 | locus YGL240W, strain doc1, hits give low values 1 | locus YGL248W, strain PDE1, hits give low values 1.02 | locus YGL253W, strain hxk2, hits give low values 1.02 | locus YGR078C, strain PAC10, hits give low values 1.05 | locus YGR135W, strain pre9, hits give low values 1.07 | locus YGR252W, strain gcn5, hits give low values 1.13 | locus YHR013C, strain ard1, hits give low values 1.04 | locus YHR027C, strain rpn1, hits give low values 1.02 | locus YHR030C, strain SLT2, hits give low values 1.01 and 1.04 | locus YHR079C, strain IRE1 (second series), hits give low values 1.01 | locus YHR079C, strain IRE1, hits give low values 1.02 | locus YHR094C, strain hxt1, hits give low values 1.01 | locus YHR129C, strain ARP1, hits give low values 1.02 | locus YHR142W, strain chs7, hits give low values 1.01 | locus YHR200W, strain rpn10, hits give low values 1.02 | locus YIL066C, strain RNR3, hits give low values 1.02 | locus YIL073C, strain SPO22, hits give low values 1.06 | locus YIL125W, strain kgd1, hits give low values 0.995 | locus YIR030C, strain dcg1, hits give low values 1.02 | locus YJL092W, strain hpr5, hits give low values 1 | locus YJL095W, strain BCK1 (second series), hits give low values 1.01 | locus YJL095W, strain BCK1, hits give low values 1.07 and 1.03 | locus YJL115W, strain asf1, hits give low values 1.01 | locus YJL129C, strain trk1, hits give low values 1.03 | locus YJL134W, strain LCB3, hits give low values 1.01 | locus YJL154C, strain vps35, hits give low values 1.02 | locus YJL164C, strain tpk1, hits give low values 1.01 | locus YJL166W, strain qcr8, hits give low values 1.01 | locus YJL168C, strain set2, hits give low values 1.02 | locus YJL187C, strain SWE1 (second series), hits give low values 1.05 | locus YJL187C, strain SWE1, hits give low values 1.01
